Records with an inconclusive call do not appear. A call without a number means that no potency is given here. Active and inactive are the calls of the source. The call rests on the fitted dose curve; in most records, active means well fitted cell-killing curve with a large enough effect; inconclusive means small, poorly fitted or top-dose-only effect, or effect the other way; inactive means no such curve, though single readings can be large or run the other way.
Potency means the concentration at half of the fitted maximal effect.

One assay is described as follows: Quantitative High-Throughput drug screen in 47 multiple myeloma cell lines against the NCATS MIPE library collection: UTMC2_PLB cell viability assay (AID 1919868). Further: nearly all actives have a fitted effect of over 55% in size. Particulars: CellTiter-Glo ATP luminescence, 48 h; viability (% of DMSO control): at 45.8 µM (top of the series). In short, it runs like this:
(§1)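 Cells were exposed to library compounds for 48 hours, after which ATP was measured by CellTiter-Glo. Signal was taken as median relative luminescence units.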
(ATP-based viability assays read luminescence as a measure of living cells.)
With `COc1cc(NC(=O)c2ccc(-c3ccc(Cl)cc3)o2)cc(OC)c1`, the Potency was 10.5 µM (active). Same read-out and setting: to `O=C(NC1CCOCC1)c1ccc(-c2cc(-c3cn[nH]c3-c3ccccn3)ccn2)cc1` belongs “inactive”. On the same count and under the same terms, to `O=C1NC(=O)C(=Cc2ccc3c(c2)OC(F)(F)O3)S1` belongs 23.5 µM (active); to `CC(C)(C)COc1ccc(-n2cc(C(=O)O)cn2)cc1C#N`, “inactive”.

On to `Cc1cnc(C(=O)O)c[n+]1[O-]`, for which the Potency result was “inactive”. On the same count and under the same terms, the same measure for `CC1(C)Cc2c(sc(NC(=S)NC(=O)c3ccccc3)c2C(=O)O)CO1`: 20.9 µM (active); for `C[N+]1(C)[C@@H]2CC(OC(=O)[C@H](CO)c3ccccc3)C[C@H]1[C@H]1O[C@@H]12` (stereo partly specified): “inactive”; for `CC(C)C[C@H](CC(=O)O)C(=O)N[C@@H](Cc1c[nH]c2ccccc12)C(=O)N[C@@H](C)c1ccccc1`: “inactive”. On the same count and under the same terms, to `CC(C)(C)c1cc(C(=O)O)c(NC(=O)Nc2ccc3[nH]ncc3c2)s1` belongs “inactive”; to `CC(C)OC(=O)C(C)(C)Oc1ccc(C(=O)c2ccc(Cl)cc2)cc1`, “inactive”.

The next assay in a line: Quantitative High-Throughput drug screen in 47 multiple myeloma cell lines against the NCATS MIPE library collection: PE2_PLB cell viability assay (AID 1919869). Further: nearly all actives have a fitted effect of over 35% in size. The settings on record: PE2_PLB myeloma cells viability, ATP luminescence, 48 h; series mostly up to 45.8 µM. In a few lines: as §1
Consider `COc1cc(NC(=O)c2ccc(-c3ccc(Cl)cc3)o2)cc(OC)c1`, for which the Potency was 5.9 µM (active). On the same count and under the same terms, the same measure for `Cc1cccc(Nc2nc(-c3ccncc3)cs2)c1`: 23.5 µM (active); for `N#CC1(c2ccc(NC(=O)c3cccnc3NCc3ccncc3)cc2)CCCC1`: 18.7 µM (active). The same measure, in the same setting: the same measure for `O=C(NC1CCOCC1)c1ccc(-c2cc(-c3cn[nH]c3-c3ccccn3)ccn2)cc1`: “inactive”. Take `O=C1NC(=O)C(=Cc2ccc3c(c2)OC(F)(F)O3)S1`: the Potency is 20.9 µM (active). The same measure, in the same setting: the same measure for `Cc1ccc(C(C)(O)c2nc3ccccc3s2)c(C)c1` (stereo unspecified): “inactive”; for `COc1cc(O)c2c(c1)C(=O)c1cc(C)cc(O)c1C2=O`: “inactive”. Same read-out and setting: to `COc1ccc(-c2nc(N3CCOCC3)c3sc(CN(C)c4ncc(C(=O)NO)cn4)cc3n2)cn1` belongs 0.001 µM (active).

`COc1ccc(C2CC(c3ccccc3)=NN2c2ccc(S(N)(=O)=O)cc2)cc1` (stereo unspecified): the Potency is 23.5 µM (active). Still for that read-out and setting: the same measure for `Nc1ncnc2c1ncn2[C@@H]1O[C@@H](CO)[C@H](O)[C@H]1O`: “inactive”; for `COC(=O)C1=CO[C@@H](O)[C@@H]2C(CO)=CC[C@@H]12`: 20.9 µM (active); for `O=C(OCC#CCSc1nnc(-c2cccc3ccccc23)o1)c1cc2ccccc2s1`: “inactive”. Same read-out and setting: to `Cc1cnc(C(=O)O)c[n+]1[O-]` belongs “inactive”. Same read-out and setting: to `O=C1C[C@@H](c2ccc(O)cc2)Oc2cc(O)cc(O)c21` belongs “inactive”; to `O=C(Nc1ccccc1Br)N[C@@H]1CCN(c2ccc(C(F)(F)F)cn2)C1`, 18.7 µM (active).

As to `CCC(CC)[C@H](NC(C)=O)[C@@H]1[C@H](O)[C@@H](C(=O)O)C[C@@H]1N=C(N)N`, the Potency result is “inactive”. As for `CC(C)C[C@H](CC(=O)O)C(=O)N[C@@H](Cc1c[nH]c2ccccc12)C(=O)N[C@@H](C)c1ccccc1`, the Potency result is “inactive”.

For `CC(C)(C)c1cc(C(=O)O)c(NC(=O)Nc2ccc3[nH]ncc3c2)s1`, the Potency was 16.6 µM (active).

In the case of `CNC(=O)c1ccc2cc(C3(O)CCn4cncc43)ccc2c1` (stereo unspecified), the Potency result was “inactive”. Same read-out and setting: to `C[N+](C)(C)CC(=O)O` belongs “inactive”. The same measure, in the same setting: to `COc1ccc(Cc2ccc(NC(N)=O)cc2)cc1-c1cccc(Cl)c1` belongs “inactive”. The same measure, in the same setting: to `CC[C@H]1OC(=O)[C@H](C)[C@@H](O[C@H]2C[C@@](C)(OC)[C@@H](O)[C@H](C)O2)[C@H](C)[C@@H](O[C@@H]2O[C@H](C)C[C@H](N(C)C)[C@@H]2O)[C@](C)(O)C[C@@H](C)CN(C)[C@H](C)[C@@H](O)[C@]1(C)O` belongs “inactive”.

Turning to `CCOC(=O)O[C@]1(C(=O)OCCl)CC[C@@H]2[C@H]3CCC4=CC(=O)C=C[C@]4(C)[C@@H]3[C@@H](O)C[C@@]21C`, the Potency entry is “inactive”. On the same count and under the same terms, the same measure for `O=c1ccn([C@@H]2O[C@H](CO)[C@H](O)[C@H]2O)c(=O)[nH]1`: “inactive”; for `CC(C)C(=O)Oc1ccc(CO)cc1[C@H](CCN(C(C)C)C(C)C)c1ccccc1`: “inactive”; for `CC(C)OC(=O)C(C)(C)Oc1ccc(C(=O)c2ccc(Cl)cc2)cc1`: 20.9 µM (active).

These data come from PubChem BioAssay (NCATS).
